Experimental findings from PubChem BioAssay (Tox21) are described below.

Unmarked numbers belong to inactive results. Active and inactive are the calls of the source. The call rests on the fitted dose curve.
On the % scale 0 is the no-effect control and ±100 the full control effect.

Sequence of Acetylcholinesterase (Homo sapiens) (P22303 whole entry, looked up): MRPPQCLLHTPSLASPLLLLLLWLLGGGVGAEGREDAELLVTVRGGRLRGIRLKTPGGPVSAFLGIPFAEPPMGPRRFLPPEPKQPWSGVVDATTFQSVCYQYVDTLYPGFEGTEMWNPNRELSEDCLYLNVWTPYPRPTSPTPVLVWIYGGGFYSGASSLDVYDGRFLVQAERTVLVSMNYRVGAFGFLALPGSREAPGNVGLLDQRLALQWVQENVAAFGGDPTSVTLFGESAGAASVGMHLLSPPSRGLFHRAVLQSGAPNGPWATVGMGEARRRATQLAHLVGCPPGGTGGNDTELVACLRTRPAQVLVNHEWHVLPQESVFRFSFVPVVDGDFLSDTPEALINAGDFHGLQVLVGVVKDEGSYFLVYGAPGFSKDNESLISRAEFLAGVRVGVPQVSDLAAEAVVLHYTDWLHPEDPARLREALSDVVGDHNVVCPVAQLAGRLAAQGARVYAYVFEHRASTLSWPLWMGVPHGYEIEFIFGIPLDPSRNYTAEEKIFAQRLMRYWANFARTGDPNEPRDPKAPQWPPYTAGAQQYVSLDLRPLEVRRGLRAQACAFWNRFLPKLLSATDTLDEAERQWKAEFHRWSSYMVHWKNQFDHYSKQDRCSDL

For the test, the target named is Acetylcholinesterase (Homo sapiens) (UniProt P22303). Nature of the test: Acetylcholinesterase (AChE) small molecule antagonists: enzyme-based qHTS assay with human liver microsomes (AID 1347399). Further: nearly all actives have a fitted effect of over 60% in size. The settings on record: Potency: qHTS inhibition; outcome: qHTS inhibition; series mostly up to 115 µM; activity change, negative = inhibition: at the top concentration. Summed up:
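Recombinant human AChE (50 mU/mL in the enzyme mix) and human liver microsomes (0.25 mg/mL final) were preincubated with compound and NADPH (0.25 mg/mL final) for 30 min at 37 C. Acetylthiocholine/DTNB was then added; thiocholine was read colorimetrically after 10 min at room temperature.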
Consider `O=C1CCCC(=O)O1`, for which the “activity change, negative = inhibition” value was 0.359%. The same measure, in the same setting: then `CC1(C)C(=O)NC(=O)N1CO`, with 0.273%; and `CC(C)c1cccc(C(C)C)c1N1C(=O)c2ccc(O)cc2C1=O`, with 6.26%. For `CC(=O)CCC(=O)O`, the Potency result is “inactive”. Regarding `CCc1oc2ccccc2c1C(=O)c1cc(I)c(O)c(I)c1`, the “activity change, negative = inhibition” value was -1.93% [at 53 µM]. On to `O=C(O)c1cc(O)c2c(c1)C(=O)c1cccc(O)c1C2=O`, for which the “activity change, negative = inhibition” value is 12.6%. Same read-out and setting: in the case of `CC1(C)CC(=O)CC(C)(C)N1` it was -0.971%; in that of `CC(=O)CC/C=C(\C)CC/C=C(\C)CC/C=C(\C)CCC=C(C)C`, -1.33% [at 53 µM]. Still for that read-out and setting: then `CC(C)OC(=O)c1cc(C(=O)OC(C)C)cc([N+](=O)[O-])c1`, with -1.67%. Take `c1ccc2c(c1)CCc1ccccc1N2`: the Potency entry is “inactive”. `CC(=O)CC(C)(C)O`: the Potency entry was “inactive”. Take `C/C=C/C=C/CO`: the “activity change, negative = inhibition” value was 5.62%. Regarding `Cc1cc(O)c(C(C)C)cc1Cl`, the Potency entry is “inactive”. For the compound `O=C=Nc1cccc(C(F)(F)F)c1`, the “activity change, negative = inhibition” value was 2.45%. In the case of `O=c1cc(-c2ccccc2)oc2cc(O)cc(O)c12`, the “activity change, negative = inhibition” value is 3.58%. The same measure, in the same setting: in the case of `CC1=Nc2ccc3ccccc3c2C1(C)C` it was -2.99%.

Turning to `CC(=O)[C@@]1(O)CC[C@H]2[C@@H]3C[C@H](C)C4=CC(=O)C=C[C@]4(C)[C@@]3(F)[C@@H](O)C[C@@]21C`, the Potency entry was “inactive”.
